# Screening results deposited in PubChem BioAssay by National Center for Advancing Translational Sciences (NCATS).
# gsp agonist = qHTS for Agonist of gsp, the Etiologic Mutation Responsible for Fibrous Dysplasia/McCune-Albright Syndrome: qHTS. gsp mutant cells, cAMP HTRF, 30 min. Potency, µM (titrated, usually from 76.9 µM), for the others: top-dose activation (cAMP increase), most hits filed as activators. hit rate 0.13% among 340,000; active means well fitted activation curve with a large enough effect; inconclusive means small, poorly fitted or top-dose-only effect, or another doubt; inactive means no such curve, though single readings can be large or run the other way; cell line not stated here;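 further: phosphodiesterase inhibitor Ro 20-1724 added with compounds to block cAMP breakdown; potency means the concentration at half of the fitted maximal effect; nearly all actives have a fitted effect of over 60% in size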
#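 Cells stably selected in G418 were plated at 2000/well, grown 16-24 hr, then given compounds in DMSO with the PDE inhibitor […] (300 uM solution added) for 30 min at 37C; cAMP was read by HTRF.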
# RXFP1 antagonist = qHTS Assay for Antagonists of the Relaxin Receptor RXFP1; activity change, negative = inhibition, % at 57.5 µM; AID 1259400, 2018; HEK293-RXFP1, relaxin-stimulated cAMP HTRF, 30 min; active compounds read low; hit rate 0.59% among 350,000; Relaxin receptor 1 (Homo sapiens), Q9HBX9;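 active means activity change of -60% or lower, but not beyond a set lower limit; inconclusive means change between -60% and -40%, or beyond the set limit; inactive means change above -40%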; further: on the % scale 0 is the no-effect control and ±100 the full control effect
# Target sequence (Q9HBX9 whole entry, looked up): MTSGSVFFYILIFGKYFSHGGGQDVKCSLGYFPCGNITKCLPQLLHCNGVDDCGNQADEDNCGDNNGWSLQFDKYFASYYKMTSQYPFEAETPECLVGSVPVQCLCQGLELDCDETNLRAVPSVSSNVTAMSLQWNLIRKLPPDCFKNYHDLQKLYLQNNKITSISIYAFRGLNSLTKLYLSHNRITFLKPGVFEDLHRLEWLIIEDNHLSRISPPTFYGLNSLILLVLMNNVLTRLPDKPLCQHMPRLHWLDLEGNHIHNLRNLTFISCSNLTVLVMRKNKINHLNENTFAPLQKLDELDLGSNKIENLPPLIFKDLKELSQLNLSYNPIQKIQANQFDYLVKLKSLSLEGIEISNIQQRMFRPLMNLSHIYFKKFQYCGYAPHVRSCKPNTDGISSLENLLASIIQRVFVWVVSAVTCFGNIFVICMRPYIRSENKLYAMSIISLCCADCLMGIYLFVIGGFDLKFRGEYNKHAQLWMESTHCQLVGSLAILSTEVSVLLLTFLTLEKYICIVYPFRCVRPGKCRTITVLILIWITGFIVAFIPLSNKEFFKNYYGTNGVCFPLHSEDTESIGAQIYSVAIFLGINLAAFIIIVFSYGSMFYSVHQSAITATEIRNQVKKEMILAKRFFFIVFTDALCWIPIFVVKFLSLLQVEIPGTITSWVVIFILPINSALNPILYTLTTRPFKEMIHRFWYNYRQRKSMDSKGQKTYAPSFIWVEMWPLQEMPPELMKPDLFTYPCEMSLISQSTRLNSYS
# RXFP1 agonist = qHTS Assay for Agonists of the Relaxin Receptor RXFP1. hit rate 0.3% among 370,000. HEK293T-RXFP1 cAMP TR-FRET, 30 min; response scale: percent of porcine relaxin response, buffer zero. AID 2676, 2010. Potency, µM (top dose mostly 57.5 µM), for the others: top-dose activation, usual class: activators; active means well fitted activation curve with a large enough effect; inconclusive means small, poorly fitted or top-dose-only effect; further: potency means the concentration at half of the fitted maximal effect; on the % scale 0 is the no-effect control and ±100 the full control effect; nearly all actives have a fitted effect of over 60% in size
#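 Agonist response is measured as cAMP accumulation in an RXFP1-transfected HEK293T line under PDE4 inhibition. Values are scaled between buffer-only and 29 nM porcine relaxin, and EC50s come from standard Hill equation fits.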
# gsp antag = qHTS for Antagonists of gsp, the Etiologic Mutation Responsible for Fibrous Dysplasia/McCune-Albright Syndrome: qHTS; gsp-mutant cells, cAMP HTRF, 30 min; Potency, µM (highest dose often 76.9 µM), for inactives: top-dose activity change, negative = inhibition, most hits filed as inhibitors; hit rate 0.4% among 340,000; AID 624288, 2012; calls by dose curve; cell line not stated here;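 further: intracellular cAMP measured with PDE inhibitor Ro 20-1724 present during compound exposure; potency means the concentration at half of the fitted maximal effect; on the % scale 0 is the no-effect control and ±100 the full control effect; nearly all actives have a fitted effect of over 65% in size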
#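 Cells in G418 medium, seeded 16-24 h, 37C; buffer exchange to DPBS + 1 mM CaCl2, 0.5 mM MgCl2, 0.05% BSA; cpds in DMSO + […] (300 uM stock), 30 min 37C; HTRF cAMP detection.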
# FBPA coupling cs = qHTS Assay for Inhibitors of Fructose-1,6-bisphosphate Aldolase from Giardia Lamblia: Coupling assay counterscreen; hit rate 0.67% among 290,000; activity change, negative = inhibition, % at 58.2 µM, hits read low; coupling enzyme system counterscreen, AmpLite Red fluorescence; AID 2472, 2010; in the data active means activity change below about -30%; further: on the % scale 0 is the no-effect control and ±100 the full control effect
#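 Coupling enzymes only (glyceraldehyde-3-phosphate) + compound, at 57.5 uM final, 10 min RT; add substrate/coupling/AmpLite Red mix, 20 min RT; fluorescence ex 525/em 598 nm. Actives flag coupling-system interference.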
# Giardia kill = Small Molecules that selectively kill Giardia lamblia: qHTS; hit rate 0.15% among 340,000; Giardia lamblia trophozoite viability; activity change, % at 7.66 µM, hits read low; in the data active means activity change below about -80%; inconclusive means between about -30% and that limit;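 further: parasites exposed to compound for two days anaerobically before the ATP read; on the % scale 0 is the no-effect control and ±100 the full control effect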
#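 Anaerobic 48 hrs incubation at 37 deg C of 100 trophozoites/well with test compounds; ATPLite 1-Step luminescence, 15-30 min RT, reports cellular ATP as viability.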
# * marks the source's active call; other numbers are inactive results; u = inconclusive; x = no result given; [ ] = another dose, or the depositor's remark. Shown are actives, neighbours in structure and some others; about 1.6% of the full set was active somewhere.
SMILES,gsp agonist,RXFP1 antagonist,RXFP1 agonist,gsp antag,FBPA coupling cs,Giardia kill
CCCCc1nc2c(c3c1C[C@H](C)OC3)CN(S(=O)(=O)c1c(C)noc1C)CC2,x,x,x,x,0,x
COc1ccc(CCn2c(O)cc3nn(-c4nc5ccccc5s4)c(=O)c-3c2C)cc1,-11%[15.4 µM],-70*,0%,7%,-8,-9
COc1ccc(/C=C/CN2CCCC(CO)(Cc3cccc(Cl)c3)C2)cc1 (stereo not given),u,-69*,-2%,2%,0,10
CC(=O)O[C@@H]1C(=O)O[C@H]2[C@@H]1OC(=O)[C@@H]2OC(C)=O,x,21,x,x,x,x
CCOC(=O)C1(Cc2cccc(OC)c2)CCN(C/C=C/c2ccc(OC)cc2)CC1,-1%[15.4 µM],-82*,0%,-15%,-4,18
O=C(CCCl)Nc1cccc2cccnc12,x,x,x,x,x,3
CCOc1cc(CNCCO)cc(Br)c1OCc1ccc(Cl)cc1,u,-10,2%,22%,-2,5
CCOc1ccccc1C1C(C#N)=C(N)Oc2n[nH]c(CC)c21 (stereo not given),-20%,3,-2%,0%,-1,14
Cc1nn(-c2ccccc2)c(C)c1NC(=O)COc1ccc2ccccc2c1,-56%,u,1%,16µM*,-9,9
Cc1ccccc1OCC(=O)N/N=C/c1ccc([N+](=O)[O-])o1,-17%,3,1%,-5%,4,-93*
CCOc1ccc(C2/C(=C(/O)c3ccc(S(=O)(=O)N4CCCCC4)cc3)C(=O)C(=O)N2CCCOC)cc1OC (stereo not given),19%,-6,-2%,6%,7,18
COc1cc(C)c(CNc2ccc(OC)c(OC)c2)cc1C,x,x,0%,x,-31*,x
CC(=O)Nc1ccc(S(=O)(=O)N2CCC(C(=O)N[C@@H](C)C(=O)NC3CCCC3)CC2)cc1,-38%,-1,2%,50µM*,0,-1
CC(=O)Nc1ccc(Nc2nnc(-c3ccc(C)c(S(N)(=O)=O)c3)c3ccccc23)cc1,-29%[15.4 µM],2,0%,-1%,1,13
OC[C@]1(O)OC[C@@H](O)[C@H](O)[C@@H]1O,x,-11,x,x,x,x
O=C(Cc1coc2ccc3ccccc3c12)N1CCCC1,u,0,0%,-4%,-37*,22
COc1ccc(CCNC(=O)c2ccc(CS(=O)(=O)c3ccc(C)cc3)o2)cc1OC,u,-26,4%,-20%,0,-7
COc1ccc(C)cc1NC(=O)c1c2c(nc3ccccc13)C(=O)N(C1CCCCC1)C2,x,1,1%,x,x,x
O=C(COc1ccc(Br)cc1)Nc1ccc(C(=O)Nc2ccccc2C(=O)O)cc1,12%[15.4 µM],-27,-1%,-3%,2,-5
O=C(CNC(=O)c1ccccc1)OCc1cc(=O)n2cc(Br)ccc2n1,5.6µM*,9,u,8%,6,6
CC(=O)C[C@H](c1ccccc1)c1c(O)c2ccccc2oc1=O,x,x,x,x,19,x
CCC(Sc1nc2cc3c(cc2c(=O)n1CCCC(=O)NCc1ccc(OC)cc1)OCO3)C(=O)NCCCOC (stereo not given),x,-77*,0%,x,x,x
COc1cccc(C(=O)N2c3nc(-c4ccco4)nn3C3(CCCCC3)[C@@H]3CCCC[C@@H]32)c1,x,-65*,4%,x,x,x
COc1ccc(-n2nc([N+](=O)[O-])c(=NCc3ccc4c(c3)OCO4)n2O)cc1,-38%,x,1%,11%,-1,-92*
